About 8,800 targets were measured; listed, in parts, are those with a hit and a random draw of the rest. About 0.5% of all pairs of compound and target were hits.
Key:
Assay in all cases: log2 fold change, soluble protein after heating vs DMSO (PISA); higher = thermal stabilisation; K562 lysate, 10 uM; active = over 0.2 and 3.5 SD of the protein, either way, in both replicates (recomputed)
ibrutinib = compound: C=CC(=O)N1CCC[C@@H](n2nc(-c3ccc(Oc4ccccc4)cc3)c3c(N)ncnc32)C1 [ibrutinib]
Outline: (§1)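 Pellets of K562 cells were dounce-homogenised in PBS pH 7.4 with 1 mM MgCl2, and the crude extract was held at 1 mg/mL protein for a 30 min treatment with 10 μM compound. Aliquots were heated for 3 min over 48°C-58°C and pooled before NP-40 was added to 0.5% at 4°C. The supernatant from 21,000xg for 90 min was quantified by TMTpro 16plex LC-MS/MS with channel sums equalised. Values are reported from duplicates as log-two fold change in thermal stability relative to solvent controls.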

[1] = compound: CC(=O)c1cnc2ccc(-c3cc(Cl)c(O)c(Cl)c3)nc2c1N[C@H]1CC[C@H](CN(C)C)CC1
Outline: as §1

ralimetinib = compound: CC(C)(C)Cn1c(N)nc2ccc(-c3[nH]c(C(C)(C)C)nc3-c3ccc(F)cc3)nc21 [ralimetinib]
Outline: as §1

[2] = compound: CC(C)(O)CC(=O)NCCn1ccc2ncnc(Nc3ccc(Oc4cccc(C(F)(F)F)c4)c(Cl)c3)c21
Outline: as §1

[3] = compound: CC(C)C1=C2N=C(C=C(N2N=C1)NCC3=CC=CC=C3)NCCCCCCN
Outline: as §1

[4] = compound: CC1=C(C(CC(=O)N1)C2=CC=C(C=C2)C(F)(F)F)C(=O)NC3=C(C=C4C(=C3)C=NN4)F
Outline: as §1

[5] = compound: CC1=C(C2=C(C=C1)C(=O)C3=CC=CC=C3N2CCCN)C
Outline: as §1

[6] = compound: CC1=C(C=C(C=C1)NC(=O)C2=CC(=CC=C2)C(C)(C)C#N)NC3=CC4=C(C=C3)N=CN(C4=O)C
Outline: as §1

[7] = compound: CC1=C(C=C(C=C1)NC(=O)C2=CC(=CC=C2)N(C)C)NC(=O)C3=CC=C(C=C3)O
Outline: as §1

[8] = compound: CC1=CC=C(C=C1)SC2=C3C=C(SC3=CN=C2)C(=O)N
Outline: as §1

Measured: log2 fold change

PIP4K2B (UniProt P78356)
inactive: ibrutinib -0.002 | [1] 0.043 | ralimetinib 0.016 | [2] 0.023 | [3] -0.032 | [4] -0.043 | [5] -0.022 | [6] 0.087 | [7] -0.044 | [8] -0.031

PRKACA (UniProt P17612)
inactive: ibrutinib 0.021 | ralimetinib 0.029 | [2] -0.106 | [3] -0.045 | [4] 0.059 | [5] -0.046 | [6] -0.118 | [7] -0.008 | [8] -0.057
active: [1] 0.767

POLR2G (UniProt P62487)
inactive: ibrutinib -0.01 | [1] -0.001 | ralimetinib 0.027 | [2] -0.017 | [3] -0.028 | [4] -0.015 | [5] 0.02 | [6] 0.029 | [7] -0.008 | [8] -0.01

PHKA2 (UniProt P46019)
inactive: ibrutinib -0.032 | [1] 0.095 | ralimetinib -0.022 | [2] -0.097 | [3] -0.016 | [4] -0.03 | [5] -0.076 | [6] 0.007 | [7] 0.013 | [8] -0.015

PIK3R1 (UniProt P27986)
inactive: ibrutinib -0.018 | [1] 0.302 | ralimetinib -0.003 | [2] -0.06 | [3] -0.008 | [4] -0.006 | [5] 0.027 | [6] -0.013 | [7] -0.006 | [8] 0.019

PICALM (UniProt Q13492)
inactive: ibrutinib -0.023 | [1] 0.011 | ralimetinib -0.025 | [2] -0.039 | [3] -0.004 | [4] -0.018 | [5] 0.004 | [6] 0.021 | [7] -0.004 | [8] -0.005

PI4KB (UniProt Q9UBF8)
Sequence of UniProt Q9UBF8 (Q9UBF8 whole entry, looked up): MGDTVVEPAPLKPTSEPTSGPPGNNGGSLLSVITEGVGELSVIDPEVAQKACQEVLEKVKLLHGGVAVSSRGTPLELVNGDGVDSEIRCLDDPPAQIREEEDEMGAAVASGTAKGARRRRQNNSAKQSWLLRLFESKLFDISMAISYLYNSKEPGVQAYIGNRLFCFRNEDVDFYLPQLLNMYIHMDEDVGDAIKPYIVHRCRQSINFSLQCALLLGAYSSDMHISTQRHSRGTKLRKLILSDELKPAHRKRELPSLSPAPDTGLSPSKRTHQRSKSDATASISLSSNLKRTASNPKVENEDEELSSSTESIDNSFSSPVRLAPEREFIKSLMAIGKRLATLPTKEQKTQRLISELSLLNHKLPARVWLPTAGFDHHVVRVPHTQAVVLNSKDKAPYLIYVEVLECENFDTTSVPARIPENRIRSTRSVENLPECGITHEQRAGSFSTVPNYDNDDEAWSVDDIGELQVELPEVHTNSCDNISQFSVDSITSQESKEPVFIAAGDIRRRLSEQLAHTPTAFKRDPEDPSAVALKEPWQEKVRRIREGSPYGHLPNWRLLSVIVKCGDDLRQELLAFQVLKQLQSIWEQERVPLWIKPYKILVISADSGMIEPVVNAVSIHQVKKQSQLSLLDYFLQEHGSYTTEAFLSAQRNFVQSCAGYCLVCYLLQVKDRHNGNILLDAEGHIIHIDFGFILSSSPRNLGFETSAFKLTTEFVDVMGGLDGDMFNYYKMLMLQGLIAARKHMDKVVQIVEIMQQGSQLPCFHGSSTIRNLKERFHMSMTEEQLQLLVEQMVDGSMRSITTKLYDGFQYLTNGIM
inactive: ibrutinib -0.044 | [1] 0.208 | ralimetinib 0.021 | [2] -0.021 | [3] -0.004 | [4] -0.015 | [5] -0.018 | [6] 0.022 | [7] 0 | [8] 0.012

PPME1 isoform 4 (UniProt Q9Y570)
inactive: ibrutinib 0.042 | [1] 0.009 | ralimetinib 0.008 | [2] 0.018 | [3] -0.001 | [4] -0.021 | [5] -0.004 | [6] -0.011 | [7] -0.023 | [8] 0.012

PHLDB1 (UniProt Q86UU1)
inactive: ibrutinib 0.05 | [1] 0.049 | ralimetinib -0.094 | [2] 0.096 | [3] -0.021 | [4] 0.004 | [5] -0.009 | [6] 0.114 | [7] -0.001 | [8] 0.156

PIR (UniProt O00625)
active: [3] 0.254
inactive: ibrutinib 0.029 | [1] -0.01 | ralimetinib -0.017 | [2] 0.019 | [4] -0.034 | [5] 0.007 | [6] -0.003 | [7] 0.232 | [8] -0.022

PTMA (UniProt P06454)
inactive: ibrutinib 0.015 | [1] 0.028 | ralimetinib -0.121 | [2] 0.009 | [3] 0.004 | [4] -0.068 | [5] 0.006 | [6] 0.023 | [7] -0.015 | [8] 0.002

PKP3 isoform 2 (UniProt Q9Y446)
Sequence of UniProt Q9Y446 (Q9Y446 whole entry, looked up): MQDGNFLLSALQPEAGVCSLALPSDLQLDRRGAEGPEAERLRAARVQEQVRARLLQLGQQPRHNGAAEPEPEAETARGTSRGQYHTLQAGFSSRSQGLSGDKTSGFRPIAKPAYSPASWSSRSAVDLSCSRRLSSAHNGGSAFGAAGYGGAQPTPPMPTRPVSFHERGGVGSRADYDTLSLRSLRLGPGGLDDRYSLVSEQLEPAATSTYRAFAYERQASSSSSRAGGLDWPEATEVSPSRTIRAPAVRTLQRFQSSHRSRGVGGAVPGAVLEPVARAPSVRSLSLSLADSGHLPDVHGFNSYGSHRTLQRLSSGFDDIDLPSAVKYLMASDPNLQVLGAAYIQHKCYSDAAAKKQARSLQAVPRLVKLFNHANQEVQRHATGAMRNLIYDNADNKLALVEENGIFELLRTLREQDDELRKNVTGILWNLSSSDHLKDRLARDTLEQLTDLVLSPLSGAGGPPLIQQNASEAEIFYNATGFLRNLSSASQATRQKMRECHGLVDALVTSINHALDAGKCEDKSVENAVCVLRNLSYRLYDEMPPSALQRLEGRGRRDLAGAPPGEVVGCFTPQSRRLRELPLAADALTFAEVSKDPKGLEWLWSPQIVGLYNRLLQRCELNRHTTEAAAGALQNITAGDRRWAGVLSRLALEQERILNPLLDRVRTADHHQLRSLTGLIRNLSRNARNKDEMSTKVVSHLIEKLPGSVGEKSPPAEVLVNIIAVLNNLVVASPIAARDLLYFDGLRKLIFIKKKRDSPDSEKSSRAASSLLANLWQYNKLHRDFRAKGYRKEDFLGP
inactive: ibrutinib 0.005 | [1] -0.022 | ralimetinib -0.028 | [2] 0.009 | [3] -0.006 | [4] 0.014 | [5] 0.021 | [6] 0.004 | [7] -0.019 | [8] 0.052

PPOX (UniProt P50336)
Sequence of UniProt P50336 (P50336 whole entry, looked up): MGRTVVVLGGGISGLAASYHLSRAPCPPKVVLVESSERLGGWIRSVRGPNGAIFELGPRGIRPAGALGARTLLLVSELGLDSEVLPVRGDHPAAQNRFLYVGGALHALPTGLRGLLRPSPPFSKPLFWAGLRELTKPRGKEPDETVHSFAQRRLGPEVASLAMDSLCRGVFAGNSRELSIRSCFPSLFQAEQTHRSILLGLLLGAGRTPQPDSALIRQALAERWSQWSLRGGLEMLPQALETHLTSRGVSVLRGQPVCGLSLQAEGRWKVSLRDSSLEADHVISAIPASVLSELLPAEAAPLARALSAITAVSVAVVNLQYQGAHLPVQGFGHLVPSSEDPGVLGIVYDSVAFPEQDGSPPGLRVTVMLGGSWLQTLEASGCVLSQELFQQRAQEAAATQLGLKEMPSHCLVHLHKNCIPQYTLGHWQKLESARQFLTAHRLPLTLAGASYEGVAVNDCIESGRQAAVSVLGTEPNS
inactive: ibrutinib 0.067 | [1] -0.008 | ralimetinib 0.001 | [2] 0.091 | [3] 0.301 | [4] -0.022 | [5] -0.138 | [6] 0.105 | [7] 0.006 | [8] 0.012

PTP4A1 (UniProt Q93096)
inactive: ibrutinib 0.011 | [1] 0.027 | ralimetinib 0.015 | [2] -0.071 | [3] -0.031 | [4] -0.113 | [5] -0.007 | [6] -0.012 | [7] -0.048 | [8] 0

PIP5K1A (UniProt Q99755)
Sequence of UniProt Q99755 (Q99755 whole entry, looked up): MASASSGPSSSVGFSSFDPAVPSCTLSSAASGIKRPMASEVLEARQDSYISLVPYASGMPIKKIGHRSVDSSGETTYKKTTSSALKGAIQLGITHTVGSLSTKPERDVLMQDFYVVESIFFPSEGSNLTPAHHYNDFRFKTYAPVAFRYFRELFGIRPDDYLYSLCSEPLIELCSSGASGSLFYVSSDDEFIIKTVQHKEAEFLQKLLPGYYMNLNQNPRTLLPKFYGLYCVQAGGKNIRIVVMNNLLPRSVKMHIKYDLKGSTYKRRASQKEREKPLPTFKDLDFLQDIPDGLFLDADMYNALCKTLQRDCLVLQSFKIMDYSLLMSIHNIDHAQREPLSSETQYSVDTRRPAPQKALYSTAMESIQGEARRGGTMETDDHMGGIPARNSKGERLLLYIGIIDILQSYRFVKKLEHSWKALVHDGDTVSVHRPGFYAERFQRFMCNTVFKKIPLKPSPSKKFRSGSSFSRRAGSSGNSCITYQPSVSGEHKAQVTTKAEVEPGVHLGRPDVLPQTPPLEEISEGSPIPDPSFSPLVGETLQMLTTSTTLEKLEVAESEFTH
inactive: ibrutinib 0.012 | [1] 0.201 | ralimetinib -0.053 | [2] 0.001 | [3] 0 | [4] 0.056 | [5] -0.127 | [6] 0.105 | [7] 0.02 | [8] -0.053

PCIF1 (UniProt Q9H4Z3)
inactive: ibrutinib 0.019 | [1] 0.019 | ralimetinib 0.091 | [2] 0.017 | [3] 0 | [4] 0.002 | [5] 0.037 | [6] -0.033 | [7] 0.025 | [8] -0.029

PLEKHO2 (UniProt Q8TD55)
Sequence of UniProt Q8TD55 (Q8TD55 whole entry, looked up): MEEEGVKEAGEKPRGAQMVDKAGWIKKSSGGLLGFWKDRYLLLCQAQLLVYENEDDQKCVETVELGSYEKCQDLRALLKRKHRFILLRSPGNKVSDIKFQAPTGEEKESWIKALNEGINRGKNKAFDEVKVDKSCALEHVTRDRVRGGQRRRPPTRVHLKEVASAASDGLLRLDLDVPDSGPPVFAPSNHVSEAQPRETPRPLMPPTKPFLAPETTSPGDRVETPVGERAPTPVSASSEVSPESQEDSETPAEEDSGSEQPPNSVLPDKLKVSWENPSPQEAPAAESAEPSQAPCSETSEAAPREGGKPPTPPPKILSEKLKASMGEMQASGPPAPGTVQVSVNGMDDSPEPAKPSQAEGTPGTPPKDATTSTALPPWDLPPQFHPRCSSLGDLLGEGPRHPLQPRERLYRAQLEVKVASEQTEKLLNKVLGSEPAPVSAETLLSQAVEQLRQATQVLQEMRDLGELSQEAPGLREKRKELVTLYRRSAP
inactive: ibrutinib 0.358 | [1] -0.102 | ralimetinib -0.11 | [2] 0.108 | [3] 0.006 | [4] 0.01 | [5] 0.069 | [6] 0.048 | [7] 0.252 | [8] -0.129

PEF1 (UniProt Q9UBV8)
inactive: ibrutinib 0.009 | [1] -0.021 | ralimetinib -0.034 | [2] -0.036 | [3] -0.029 | [4] -0.025 | [5] -0.004 | [6] 0.021 | [7] 0.01 | [8] -0.01

PPP2R5C isoform 5 (UniProt Q13362)
inactive: ibrutinib -0.002 | [1] 0.012 | ralimetinib -0.021 | [2] -0.036 | [3] -0.037 | [4] -0.038 | [5] 0.02 | [6] 0.002 | [7] 0.014 | [8] 0.037

PRKCSH isoform 2 (UniProt P14314)
inactive: ibrutinib -0.125 | [1] 0.069 | ralimetinib 0.012 | [2] -0.142 | [3] -0.004 | [4] 0.04 | [5] -0.017 | [6] 0.131 | [7] 0.132 | [8] -0.045

PPP1R8 (UniProt Q12972)
inactive: ibrutinib -0.029 | [1] -0.026 | ralimetinib -0.039 | [2] -0.031 | [3] 0.011 | [4] -0.011 | [5] -0.034 | [6] 0.002 | [7] -0.036 | [8] -0.028

PHACTR4 isoform 2 (UniProt Q8IZ21)
inactive: ibrutinib -0.009 | [1] -0.005 | ralimetinib -0.009 | [2] -0.047 | [3] -0.019 | [4] 0.025 | [5] -0.028 | [6] 0.021 | [7] -0.016 | [8] -0.01

PCF11 (UniProt O94913)
inactive: ibrutinib -0.027 | [1] -0.006 | ralimetinib -0.005 | [2] -0.02 | [3] 0.022 | [4] 0.03 | [5] -0.02 | [6] -0.021 | [7] 0.045 | [8] -0.02

PWP1 (UniProt Q13610)
inactive: ibrutinib 0.022 | [1] -0.017 | ralimetinib 0.012 | [2] -0.011 | [3] -0.02 | [4] -0.053 | [5] -0.025 | [6] -0.009 | [7] 0.032 | [8] -0.001

POGK (UniProt Q9P215)
inactive: ibrutinib 0.051 | [1] -0.012 | ralimetinib 0.04 | [2] -0.026 | [3] -0.012 | [4] 0.018 | [5] 0.04 | [6] 0.01 | [7] -0.047 | [8] 0.027

PIP4K2C (UniProt Q8TBX8)
inactive: ibrutinib 0.012 | [1] 0.277 | ralimetinib 0.039 | [2] -0.055 | [3] -0.055 | [4] -0.047 | [5] -0.027 | [6] 0.03 | [7] -0.027 | [8] -0.031

POC5 (UniProt Q8NA72)
Sequence of UniProt Q8NA72 (Q8NA72 whole entry, looked up): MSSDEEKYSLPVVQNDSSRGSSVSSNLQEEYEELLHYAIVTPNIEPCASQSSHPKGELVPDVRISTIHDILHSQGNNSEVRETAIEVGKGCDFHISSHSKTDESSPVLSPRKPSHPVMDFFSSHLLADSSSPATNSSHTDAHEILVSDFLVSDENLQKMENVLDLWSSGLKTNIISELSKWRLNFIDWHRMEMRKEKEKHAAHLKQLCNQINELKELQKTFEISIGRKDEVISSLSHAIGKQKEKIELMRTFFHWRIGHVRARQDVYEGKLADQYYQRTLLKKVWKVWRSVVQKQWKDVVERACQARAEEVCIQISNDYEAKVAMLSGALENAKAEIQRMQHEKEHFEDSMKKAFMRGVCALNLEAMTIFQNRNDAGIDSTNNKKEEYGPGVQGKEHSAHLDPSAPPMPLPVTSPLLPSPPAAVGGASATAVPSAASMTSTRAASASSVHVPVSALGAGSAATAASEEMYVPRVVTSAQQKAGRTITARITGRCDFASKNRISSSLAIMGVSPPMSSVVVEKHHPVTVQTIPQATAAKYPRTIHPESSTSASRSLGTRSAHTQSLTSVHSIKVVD
inactive: ibrutinib 0.013 | [1] -0.063 | ralimetinib 0.062 | [2] -0.029 | [3] 0.101 | [4] 0.015 | [5] 0.026 | [6] -0.015 | [7] 0 | [8] -0.02

PSMB9 (UniProt P28065)
Sequence of UniProt P28065 (P28065 whole entry, looked up): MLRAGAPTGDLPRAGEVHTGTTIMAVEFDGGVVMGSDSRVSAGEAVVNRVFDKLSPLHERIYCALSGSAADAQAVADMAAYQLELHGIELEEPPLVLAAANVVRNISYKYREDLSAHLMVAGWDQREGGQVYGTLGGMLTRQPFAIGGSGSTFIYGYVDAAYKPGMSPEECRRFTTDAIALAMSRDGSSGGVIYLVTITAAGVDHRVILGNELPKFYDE
inactive: ibrutinib -0.073 | [1] -0.196 | ralimetinib 0.052 | [2] -0.01 | [3] 0.011 | [4] 0.003 | [5] -0.047 | [6] 0.096 | [7] -0.027 | [8] -0.178

PLA2G4B isoform 6 (UniProt P0C869)
inactive: ibrutinib -0.029 | [1] -0.046 | ralimetinib -0.17 | [2] -0.15 | [3] 0 | [4] -0.047 | [5] -0.149 | [6] 0.34 | [7] -0.005 | [8] -0.052

PITRM1 isoform 2 (UniProt Q5JRX3)
Sequence of UniProt Q5JRX3 (Q5JRX3 whole entry, looked up): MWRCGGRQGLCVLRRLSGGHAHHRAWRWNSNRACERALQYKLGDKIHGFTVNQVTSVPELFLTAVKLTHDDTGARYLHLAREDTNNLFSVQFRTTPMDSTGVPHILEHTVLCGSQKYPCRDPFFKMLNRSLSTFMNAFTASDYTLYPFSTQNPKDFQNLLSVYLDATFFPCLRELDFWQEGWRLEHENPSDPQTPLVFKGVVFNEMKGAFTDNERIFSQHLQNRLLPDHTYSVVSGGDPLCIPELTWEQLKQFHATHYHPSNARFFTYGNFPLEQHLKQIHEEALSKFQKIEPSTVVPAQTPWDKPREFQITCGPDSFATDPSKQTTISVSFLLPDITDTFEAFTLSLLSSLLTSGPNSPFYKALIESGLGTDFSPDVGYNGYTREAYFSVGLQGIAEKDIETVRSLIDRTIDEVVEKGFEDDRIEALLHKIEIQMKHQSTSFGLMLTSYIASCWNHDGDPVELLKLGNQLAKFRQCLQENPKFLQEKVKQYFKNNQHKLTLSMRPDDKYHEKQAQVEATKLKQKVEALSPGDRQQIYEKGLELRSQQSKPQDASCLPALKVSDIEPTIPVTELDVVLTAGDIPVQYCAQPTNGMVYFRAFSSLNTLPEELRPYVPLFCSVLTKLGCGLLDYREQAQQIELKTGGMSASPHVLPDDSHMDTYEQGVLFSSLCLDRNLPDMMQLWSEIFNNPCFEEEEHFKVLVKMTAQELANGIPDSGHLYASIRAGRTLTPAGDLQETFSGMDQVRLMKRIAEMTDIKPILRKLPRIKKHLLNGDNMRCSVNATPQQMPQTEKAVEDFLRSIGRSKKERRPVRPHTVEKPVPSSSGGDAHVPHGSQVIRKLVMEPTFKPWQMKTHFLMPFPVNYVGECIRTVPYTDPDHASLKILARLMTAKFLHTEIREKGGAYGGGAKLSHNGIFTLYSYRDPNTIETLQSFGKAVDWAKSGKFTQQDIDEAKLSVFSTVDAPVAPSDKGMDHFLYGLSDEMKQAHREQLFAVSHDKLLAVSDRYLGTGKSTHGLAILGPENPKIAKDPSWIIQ
inactive: ibrutinib 0.007 | [1] -0.004 | ralimetinib 0.134 | [2] -0.009 | [3] -0.019 | [4] 0.001 | [5] -0.021 | [6] -0.001 | [7] -0.005 | [8] 0.012

— the supplement of paper PMC10849652
